# Screening data as filed in PubChem BioAssay.
# Compounds with a hit are over-represented: about 32% of the library has one in this group of screens.
# CYP2C19 inhib = blocks human cytochrome P450 2C19; inhibition, % at 5 µM; 21% of 96,000 active; AID 778; CYP2C19 Supersomes, luciferin-H EGE luminescence, 30 min;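 active = CYP2C19 inhibition above a set limit at 5 µM in the primary screen, cut at about 50% in these data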;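 note: plate controls were negative control wells for no effect and 2.5 mM tranylcypromine positive control for full effect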
# CYP2C9 act = CYP2C9 (human) activation. recombinant CYP2C9, luciferin-H conversion, luminescence; stronger effect = higher value; factor 1 = untreated enzyme, 0 = blocked. 1.4% of 96,000 active. activation factor at 5 µM. P11712;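 active = activation factor of 2 or more for CYP2C9 at a 5 µM dose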;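 note: 0 = sulfaphenazole-blocked wells and 1 = vehicle-only wells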
# Target sequence (P11712 whole entry, looked up): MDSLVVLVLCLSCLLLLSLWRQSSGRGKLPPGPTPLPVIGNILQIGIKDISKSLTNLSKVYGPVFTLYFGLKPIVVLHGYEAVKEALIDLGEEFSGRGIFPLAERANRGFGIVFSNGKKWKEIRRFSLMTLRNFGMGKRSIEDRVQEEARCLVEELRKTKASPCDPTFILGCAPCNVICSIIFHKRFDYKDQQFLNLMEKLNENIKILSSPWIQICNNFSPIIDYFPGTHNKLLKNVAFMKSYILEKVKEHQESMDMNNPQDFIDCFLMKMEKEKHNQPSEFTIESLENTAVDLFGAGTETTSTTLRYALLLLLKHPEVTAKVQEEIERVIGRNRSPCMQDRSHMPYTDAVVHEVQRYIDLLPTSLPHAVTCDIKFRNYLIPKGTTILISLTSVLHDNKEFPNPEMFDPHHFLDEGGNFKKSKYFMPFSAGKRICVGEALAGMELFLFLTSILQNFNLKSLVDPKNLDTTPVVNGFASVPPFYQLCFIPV
# CYP2C19 activ = activators of human cytochrome P450 2C19; recombinant CYP2C19, luciferin-H EGE luminescence; stronger effect = higher value; 0 = fully inhibited enzyme, 1 = untreated enzyme; activation factor at 5 µM; 96,000 tested, under 10 active;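 active = activation factor of at least 2 at 5 µM in the primary screen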;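 note: 0 = wells with 2.5 mM tranylcypromine and 1 = vehicle-only wells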
# PostGolgi ctrl = inhibits growth of the yeast control strain. efflux-deficient yeast background strain, growth absorbance A615, 16 h. AID 738. 5% of 98,000 active. inhibition, % at 10 µM
# PostGolgi yeast = growth inhibition of a yeast mutant, post-Golgi transport screen. post-Golgi transport phenotypic cell assay. inhibition, % at 10 µM. 0.9% of 98,000 active;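 note: yeast cells grown in 1536-well plates; yeast grown about 18 h at 30C before absorbance read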
# CYP2C9 inh = human CYP2C9 inhibition; CYP2C9 Supersomes, luciferin-H conversion, luminescence; inhibition, % at 5 µM; 20% of 96,000 active;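 active = blocking of liver enzyme CYP2C9 beyond about 50% at 5 µM, limit read from the data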
# Active calls of the source: *; . = no result shown. Cut-off read from the data, not from the text of the source, unless noted: active = inhibition above about 30%; inactive = the rest.
SMILES,CYP2C19 inhib,CYP2C9 act,CYP2C19 activ,PostGolgi ctrl,PostGolgi yeast,CYP2C9 inh
O=C(CN(Cc1ccccc1F)S(=O)(=O)c1ccc(Cl)cc1)NCCC1=CCCCC1,7.8,0.8,0.9,4.0,-0.5,16.3
COC(=O)Nc1sc(C)nc1-c1ccccc1,-0.3,1.1,1,.,.,-7.2
Cn1c(SCc2ccccc2Cl)nnc1-c1cnccn1,77.4*,0.9,0.2,-7.2,18.0,9.0
O=C(C1CCCN(S(=O)(=O)c2cccc3cccnc23)C1)N1CCN(c2ccccc2F)CC1 (configuration not stated),87.8*,0.6,0.1,4.3,-11.8,42.7
CCOC(=O)c1[nH]c2ccc(OCC)cc2c1NC(=O)CN1CCCC(C)C1 (configuration not stated),77.6*,0.4,0.2,1.4,5.3,59.6*
CC1CCN(C(=O)Cc2nn(C)c(=O)c3ccccc23)CC1,24.4,1,0.8,-1.2,-9.7,1.2
CCCOc1ccc(N2C(=O)CC(N3CCC(O)(c4cccc(C(F)(F)F)c4)CC3)C2=O)cc1 (configuration not stated),-5.9,0.7,1.1,-1.1,-7.3,28.5
O=c1cc(-c2ccccc2)[nH]c2nc3ccccc3n12,60.7*,0.2,0.4,18.5,-6.1,76.3*
CCC1=C/C(=C/N(C)c2ccccc2)C(=O)S1,8.9,0.9,0.9,15.4,5.5,13.1
COc1ccc(OC)c(C(=O)CSc2nccc(-c3ccc(Br)cc3)n2)c1,10.8,0.2,0.9,7.0,18.9,79.4*
COc1cnc(-c2ccccn2)nc1Oc1ccccc1Cl,8.4,1,0.9,7.8,-14.1,-4.9
O=C(O)C1=C(C(=O)N2CCN(C(=O)c3ccco3)CC2)CCCC1,0.1,1,1,3.5,1.3,3.6
COc1ccccc1OC(=O)c1cc(Cl)nc2ccccc12,13.7,0.3,0.9,0.3,-9.0,74.6*
O=C(Nc1ccc2c(c1)OCCO2)C1CCCN(S(=O)(=O)c2cccnc2)C1 (configuration not stated),-1.2,0.9,1,3.5,-0.2,7.1
CCN1C(=O)c2ccccc2S(=O)c2ccc(C(=O)NC3CC3)cc21 (configuration not stated),1.6,1,1,-2.5,-19.1,3.5
Cc1nc(N2CCN(C(=O)COc3ccccc3)CC2)c2c(C)c(C)sc2n1,36.0,0.1,0.6,14.4,12.9,92.6*
COc1cccc(C(=O)N/N=C/c2ccc(OC3CSC3)cc2)c1,7.9,0.8,0.9,-0.6,-2.6,17.6
Cc1ccc(C)c(N(CC(=O)NCCC2=CCCCC2)S(C)(=O)=O)c1,30.6,0.6,0.7,7.0,7.7,36.5
COc1ccc(C(O)P(=O)(OC2CCCCC2)c2ccc(N(C)C)cc2)cc1OC (configuration not stated),55.9*,1,0.4,1.3,7.3,1.9
Nc1ccc(-c2nc3ccccc3[nH]2)cc1,-7.5,1.1,1.1,18.6,-3.3,-11.1
O=C(COC(=O)CCNS(=O)(=O)c1cccc(C(F)(F)F)c1)NC(=O)NC1CCCCC1,69.3*,0.2,0.3,1.4,-6.1,78.9*
O=C(CN1C(=O)c2ccccc2C1=O)NN1C(=O)c2ccccc2C1=O,.,.,.,-0.1,4.6,.
COc1ccc(NC(=O)Cn2nnc(C(=O)NCc3ccco3)c2N)c(OC)c1,-2.1,0.8,1,1.9,-1.5,18.9
CCC1CCCCN1CCNC(=O)CNS(=O)(=O)c1ccc2nc(C)sc2c1 (configuration not stated),6.7,0.9,0.9,2.2,5.0,8.3
O=C(NCCN1CCN(c2ccccc2F)CC1)c1cccn2c(=O)c3ccccc3nc12,59.8*,0.4,0.4,14.2,3.5,57.3*
SMILES,CYP2C19 inhib,CYP2C9 act,CYP2C19 activ,PostGolgi ctrl,PostGolgi yeast,CYP2C9 inh
Nn1c(SCC(=O)NC2CCCc3ccccc32)nnc1-c1cccs1 (configuration not stated),40.3,0.5,0.6,-7.1,5.0,48.5
CC(=O)N1CCN(C(=O)COc2ccc(Br)cc2)CC1,88.8*,1,0.1,10.8,-1.9,-0.4
Cc1nc(C)c(C(=O)C2=C(O)C(=O)N(CCCN(C)C)C2c2ccco2)s1 (configuration not stated),6.8,0.7,0.9,.,.,28.1
O=C(c1ccc(=O)[nH]c1)N(Cc1ccco1)C1(C(=O)NC2CCCC2)CCCCC1,-13.4,1.1,1.1,14.9,6.2,-11.6
Cc1nc2cc(NC(=O)COc3ccccc3C#N)ccc2n1-c1ccccc1,18.2,0.8,0.8,8.7,5.8,19.7
O=C(CN1C2CCC1CC(NC(=O)Nc1ccccc1)C2)NCc1ccco1 (configuration not stated),38.2,0.7,0.6,3.8,-1.9,26.4
COC(=O)c1cccc(NC(=O)CSc2ncn[nH]2)c1,57.1*,0.7,0.4,-13.2,-3.5,27.1
O=C(c1ccco1)N1CCN(CC(O)COc2ccc3oc4ccccc4c3c2)CC1 (configuration not stated),14.8,0.5,0.9,28.2,4.7,50.7*
CC(C)NC(=O)CCNC(=O)c1ccc(F)cc1,.,.,.,-7.7,-5.7,.
O=C(Nc1cccc2cccnc12)c1cccc2ccccc12,-7.3,1.6,1.1,36.5*,-3.8,-61.4
CCCN(CCC)C(=S)NC(=O)c1ccc(-c2ccccc2)cc1,-9.3,0.9,1.1,-0.3,-1.7,8.7
COc1cc(C(=O)NC2=NCCS2)ccc1OCc1c(C)noc1C,45.9,0.4,0.5,.,.,60.0*
O=C(CSc1nc2ncccc2[nH]1)NCc1ccccc1,30.3,1.2,0.7,6.0,7.3,-23.7
CSC1=NC2(CCCCC2)C2=C(CCCC2)N1,-6.6,1,1.1,.,.,-2.0
COCCn1c(SCc2nc3ccccc3s2)nc2ccccc21,100.2*,0.1,0,10.9,-0.3,85.9*
C=C(C)c1cccc(C(C)(C)NC(=O)N2CC(C)OC(C)C2)c1 (configuration not stated),69.2*,0.9,0.3,-0.8,5.5,7.5
Cc1ccc(NC(=O)NC2(C(=O)NCc3ccco3)CCCCC2)cc1,93.0*,0.5,0.1,5.2,-5.5,53.8*
CCOC(=O)C1CCN(C(=O)CSC2=NCCS2)CC1,59.4*,0.9,0.4,4.8,-2.8,9.1
CCOC(=O)n1c(SCC(N)=O)nc2ccccc21,-0.8,1.1,1,5.6,-7.3,-13.7
CN(c1ccccc1)S(=O)(=O)c1cccc(NC(=O)Cn2cnc3ccccc3c2=O)c1,62.4*,0.1,0.4,13.2,-1.7,94.0*
CCCCSc1nnc(CCCCCNC(=O)OC(C)(C)C)o1,63.7*,0.4,0.4,6.6,-1.7,64.2*
CC(=O)NC(Cc1ccccc1)C(=O)N1CCN(C(=O)c2cccs2)CC1 (configuration not stated),-3.9,1.1,1,-1.6,-0.5,-7.6
Nc1nonc1-c1nc2ccccc2n1CC(=O)N/N=C\c1ccc(-c2ccc(Cl)cc2)o1,-10.5,1,1.1,6.8,4.7,-1.0
O=c1nc2sc3ccccc3n2c(=O)n1-c1cccc(Cl)c1,67.6*,0.7,0.3,-5.8,-6.7,27.9
COC(=O)c1ccccc1NC(=O)C1COc2ccccc2O1 (configuration not stated),90.3*,1.3,0.1,13.6,3.5,-31.8
